Consider 90 compounds from PubChem BioAssay AID1259415 (National Center for Advancing Translational Sciences (NCATS), 2018).

In all, about 410,000 compounds went through this assay and about 18,000 (4.4%) were called active. Inconclusive results (about 7%) are left out. For the sample, actives were picked, then their nearest neighbours and some compounds at random. Values without a mark were called inactive. Rule as the data show it: active = activity change below about -60%; inconclusive = no clear call, values can overlap the other calls; inactive = above about -39%.
% is scaled to controls: 0 for no effect and ±100 for the full control effect.

The assay in a line: qHTS Assay for inhibitors of the human cytomegalovirus (HCMV). The settings on record: HFF cells, HCMV-luciferase reporter, 72 h; at 57.5 µM; hits give low values. The procedure, abridged: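 Two-dose cell screen: HFF monolayers treated with compounds and infected with luciferase-expressing HCMV at 1 PFU/cell, 72 h at 37C, then lysed for luciferase measurement.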
`Cc1cccc(CC(=O)Nc2cccc(-c3cn4cccnc4n3)c2)c1`: the activity change, negative = inhibition was 10%. As for `CCn1cc(C(=O)NCc2ccc(C)cc2)c(=O)c2cc(S(=O)(=O)N3CCc4ccccc4C3)ccc21`, the figure is 7.01%; as for `O=C(CCS(=O)(=O)c1cc(Br)cc2c1N(C(=O)C1CC1)CC2)Nc1ccc(Br)cc1F`, -5.42%; as for `CCCCCn1c(=O)[nH]c2cc(C(=O)Nc3cc(C)cc(C)c3)ccc2c1=O`, -0.639%. As for `COC(=O)c1c(NC(=O)c2cc(=O)c3c(C)cc(C)cc3o2)sc2c1CCCC2`, the figure is 17.7%. As to `CCC(C)(C)NC(=O)CN(Cc1cccs1)C(=O)CNS(=O)(=O)c1ccc(F)cc1`, the activity change, negative = inhibition was -8.36%. With `CCOC(=O)Nc1ccc2c(c1)N(C(=O)CCN1CCN(CCO)CC1)c1ccccc1CC2` the figure was -20.5%; with `Cc1cccc(NC(=O)C2CCCN2S(=O)(=O)c2cccc3nsnc23)c1C` (stereo not given), 31.6%.

Turning to `Cc1ccc(C)n1-c1nnc(N2CCC(C(=O)NCc3ccc(F)cc3)CC2)s1`, the activity change, negative = inhibition is 29.6%. With `Fc1ccc(-n2ncc3c(Nc4ccc(Oc5ccccc5)cc4)ncnc32)cc1` the figure was -35.2%. With `CCOc1ccc(CNCc2c(C(=O)O)c(C)n(Cc3cccc(OC)c3)c2C)cc1OC` the figure was -14.2%; with `COc1ccccc1/C=C1\SC(=O)N(CCC(=O)N(C)C2CCS(=O)(=O)C2)C1=O` (stereo not given), -7.61%. `O=C1Nc2cc(Cl)c(Cl)cc2N(O)N1c1ccccc1Cl`: the activity change, negative = inhibition is -10%. As for `COc1ccc(OCC(=O)Nc2cccc(C(=O)OCc3cc(=O)n4nc(C)sc4n3)c2)cc1`, the figure is 47.5%.

With `CC1(C(=O)NCC2CCOCC2)Cc2c(-c3cccc(C(N)=O)c3)ccnc2O1` (stereo not given), the activity change, negative = inhibition was 28.9%. As for `O=C(COC(=O)c1ccccc1F)Nc1cc(S(=O)(=O)N2CCOCC2)ccc1N1CCCC1`, the figure is -28.5%; as for `COc1ccc(Cn2c(C(=O)O)c(CNCc3cccc(OC)c3)c3ccc(C)cc32)cc1`, -106% (active). Take `Cc1ccc(-c2cc(C(=O)Oc3ccccc3Cl)no2)cc1C`: the activity change, negative = inhibition was 81.2%.

For the compound `Cc1cc(NC(=O)CSCc2ccccc2C)no1`, the activity change, negative = inhibition is -34.5%. With `CCOC(=O)CC1(NC(=O)c2cc(COc3cncc(Cl)c3)on2)CCCCC1` the figure was -73.4% (active); with `CC(C)CNc1cccc2c1S(=O)(=O)N[C@H](C)CO2`, -8.73%.

As for `Cc1ccc(C(=O)NC2CCCC(C)C2C)cc1S(=O)(=O)N1CCCCC1` (stereo not given), the activity change, negative = inhibition is -22.8%. For `COc1ccc(-c2c(C)nn3c(N4CCC(C(=O)NCCC(C)C)CC4)cc(C)nc23)cc1OC`, the activity change, negative = inhibition was 1.6%. For the compound `N#Cc1ccc(C(=O)Nc2nc(-c3cccs3)c(C(=O)C(F)(F)F)s2)cc1`, the activity change, negative = inhibition is -96.5% (active). Take `CC(=O)c1ccc(NC(=O)COc2ccccc2-c2nc(-c3ccccc3)no2)cc1`: the activity change, negative = inhibition was 13.9%. Consider `Cc1ccc(-n2c(SCC(=O)N3CCC(C(=O)O)CC3)nc3ccccc3c2=O)cc1C`, for which the activity change, negative = inhibition was 6.85%. Consider `COc1ccccc1-c1ccc([C@@H]2C[C@H]3[C@H](CON3C)CN2S(=O)(=O)c2cc(Cl)cc(Cl)c2)cc1`, for which the activity change, negative = inhibition is 8.41%. In the case of `CC(C)CCn1c(=O)c2c(nc3n2CCCN3Cc2ccccc2)n(C)c1=O`, the activity change, negative = inhibition was -22.4%.

Regarding `Cc1ccc(CSc2oc(-c3cccs3)nc2S(=O)(=O)c2ccc(C)cc2)cc1`, the activity change, negative = inhibition was 12.7%. With `CCCCCC(=O)N1C[C@H](O)[C@@H](n2cc(COC(=O)c3ccccc3)nn2)C[C@@H]1c1ccc(C)cc1` the figure was -7.72%.

On to `N#Cc1c(NC(=O)CCCN2C(=O)c3ccccc3C2=O)oc(-c2ccccc2)c1-c1ccccc1`, for which the activity change, negative = inhibition is -2.46%. With `CCS(=O)(=O)n1nc(-c2ccccc2)nc1SCc1ccccc1` the figure was 138%; with `CNP1(NC)=Nc2nn(-c3ccccc3)c(N)c2C(c2ccccc2)=N1`, 43.5%; with `CCC(Sc1nnc(-c2ccc(OC)cc2)c(-c2ccc(OC)cc2)n1)C(=O)NC1CCCCC1` (stereo not given), 5.23%. As for `COc1ccc(/C=C/C(=O)c2ccc(NS(=O)(=O)c3ccc(C)cc3)cc2)cc1O`, the figure is -96.5% (active); as for `O=C1NC(Nc2nc3ccccc3s2)(C(F)(F)F)C(=O)N1C1CCCCC1` (stereo not given), -63.1% (active); as for `Cc1nn(-c2ccccc2)c(C)c1NC(=O)COc1ccc(Cl)cc1Cl`, -98.7% (active). For the compound `COc1ccccc1C(=O)NCCn1cc(SCc2ccccc2Cl)c2ccccc21`, the activity change, negative = inhibition was 20.2%. `COc1ccc(S(=O)(=O)N(C)C[C@H]2Oc3ccc(NS(=O)(=O)c4cccs4)cc3CC(=O)N([C@H](C)CO)C[C@H]2C)cc1`: the activity change, negative = inhibition was 8.23%.

Consider `CN(CCc1ccccc1)c1ccc([N+](=O)[O-])cn1`, for which the activity change, negative = inhibition was 12.9%. As for `COc1ccc(S(=O)(=O)Nc2cc(C)on2)cc1NC(C)=O`, the figure is 61.3%; as for `c1cncc(CNC2=NCCC2)c1`, 46.1%; as for `Cn1c(COc2ccccc2C(C)(C)C)nc2ccccc21`, -14.6%. With `Cc1ccc(Cl)cc1NC(=O)CSc1nccn1C` the figure was -11.3%.

Regarding `Cc1ccc(CNC(=O)Nc2nnc([C@H]3C[C@H](O)[C@@H](CO)O3)s2)cc1`, the activity change, negative = inhibition was -100% (active). Take `CCCN(CC(=O)Nc1ccccc1C)C(=O)c1ccc2[nH]c3c(c2c1)CC(C)CC3` (stereo not given): the activity change, negative = inhibition was -61.3% (active).

For the compound `CCCCOc1ccc(CNC(=O)c2ccc3c(c2)N(C)C(=O)C2CCCCN32)cc1` (stereo not given), the activity change, negative = inhibition is 25.7%.

As for `CC(=O)Nc1ccc(NC(=O)CCCc2nc(-c3ccc(C(C)(C)C)cc3)no2)cc1`, the activity change, negative = inhibition was -87.3% (active).

On to `Cc1cc2nn(-c3ccc(Cl)cc3)nc2cc1NC(=O)C(C)C`, for which the activity change, negative = inhibition is -64.3% (active). Turning to `COc1cccc(N2CCN(C(=O)CCCCCn3c(=O)[nH]c4ccccc4c3=O)CC2)c1`, the activity change, negative = inhibition is -7.41%. With `O=C(CNS(=O)(=O)c1cccs1)N1CCN(c2ccccc2Cl)CC1` the figure was 68.5%. Turning to `O=S(=O)(NCC(c1ccco1)N1CCOCC1)c1cc(F)ccc1F` (stereo not given), the activity change, negative = inhibition was 10.6%. As for `O=C(Nc1ccc2ccccc2c1)Nc1ccc2snnc2c1`, the figure is -97.2% (active). With `CS(=O)(=O)N(CC(=O)NCc1ccco1)c1ccc2c(c1)OCO2` the figure was -9.98%. In the case of `CNC(=O)c1ccc(-c2nc(CN3CCc4ccccc43)c(C)o2)cc1`, the activity change, negative = inhibition is 18.4%. With `Oc1ccccc1-c1nc2ccc(Cl)cn2c1Nc1ccc2c(c1)OCCO2` the figure was -5.59%; with `COc1ccc(CN2C(=O)CN=C2Nc2ccc(C)cc2C)cc1`, 1.11%; with `CCCn1c(C(C)Nc2nc(-c3ccc(C)cc3)cs2)nc2cc(Cl)c(N3CCCCC3)cc21` (stereo not given), 2.56%. As for `COc1ccc(CCNC(=O)CSCc2ccc(Br)cc2)cc1OC`, the figure is -9.05%. As for `CC1CCN(c2nc3ccc(C(=O)N4CCN(c5ccccc5)CC4)cc3s2)CC1`, the figure is 31.7%; as for `CCc1nc(C)cn1S(=O)(=O)c1cc([N+](=O)[O-])ccc1Cl`, -98.5% (active). On to `COc1cccc(N2CCN(S(=O)(=O)c3cc(Br)cc4c3N(C(=O)C3CC3)CC4)CC2)c1`, for which the activity change, negative = inhibition was 7.82%. As for `CC(=O)N1CCc2c(sc(NC(=O)CCS(=O)(=O)c3ccccc3)c2C#N)C1`, the figure is -99.8% (active); as for `CCC(C(=O)Nc1cccc(Cl)c1C)n1nc(-c2ccc(C)cc2)ccc1=O` (stereo not given), 12.4%; as for `O=C(c1ccc2c(c1)N(Cc1ccccc1)C(=O)c1ccccc1S2(=O)=O)N1CCC(Cc2ccccc2)CC1`, 4.82%. With `CC(Nc1ccccc1)c1cccnc1` (stereo not given) the figure was 4.97%; with `Cc1ccc(S(=O)(=O)NC(C(=O)N2CCOCCOCCOCCOCC2)c2ccccc2)cc1` (stereo not given), -14.3%; with `COc1ccc(CNC(=O)COc2cccnc2[N+](=O)[O-])cc1`, 1.06%.

For the compound `Cc1cccc(-n2c(SCC(N)=O)nc3c(c2=O)C2(CCCCC2)Cc2ccccc2-3)c1`, the activity change, negative = inhibition was -70.4% (active).

On to `c1ccc2c(CSCc3nc4ccccc4[nH]3)cccc2c1`, for which the activity change, negative = inhibition was -92.5% (active).

As to `O=C(Cn1ncc2c3ccccc3n(Cc3ccccc3)c2c1=O)NC1CCCCCC1`, the activity change, negative = inhibition is 12.7%. `Cc1ccc(C)c(N2CCN(C(=O)CCc3c(C)nc4c(c3C)c(=O)n(C)c(=O)n4C)CC2)c1`: the activity change, negative = inhibition was -21.4%. As for `Cc1cc(C)cc(OCC(=O)OCC(=O)NC2CCCC2)c1`, the figure is 0%; as for `O=C1CC(Sc2ncn[nH]2)C(=O)N1c1ccccc1` (stereo not given), -11.2%. On to `COc1cc(OC)c(NC(=O)c2nc(-c3ccncc3)no2)cc1Cl`, for which the activity change, negative = inhibition is -9.36%. As for `CC1=C(C(=O)OCC(C)C)C(c2ccc(OCc3ccccc3)cc2)N2C(=O)CCSC2=N1` (stereo not given), the figure is 14.9%. As for `O=C(Nc1ccc(F)cc1F)c1cnn(-c2ccc(F)cc2)c1-n1cccc1`, the activity change, negative = inhibition was -4.17%. With `Cc1ccc(Sc2ccncc2S(N)(=O)=O)cc1` the figure was 55.9%; with `Cc1ccccc1CNC(=O)CSc1nnc(C)c2c(C)n(-c3ccccc3)nc12`, -3%; with `O=C(CSc1nc2ccccc2c(=O)n1-c1ccccc1F)N1CCOCC1`, -17.8%. With `O=C(NCCCN1CCCC1=O)c1ccc(S(=O)(=O)Nc2ccccc2)cc1` the figure was -28.4%; with `Cc1ccc(C2NC(C(=O)O)CS2)cc1` (stereo not given), -64.5% (active). With `COc1ccc(-c2csc(C(O)c3cccc(Cl)c3)n2)cn1` (stereo not given) the figure was -37.6%; with `CCOC(=O)N1CCN(Cc2nc3c(c(=O)n(C)c(=O)n3C)n2Cc2ccccc2)CC1`, -2.17%.

As for `CCc1nc(C)cn1S(=O)(=O)c1cc(OC)c(C)cc1C`, the activity change, negative = inhibition was -33.9%. As for `O=C(Nc1ccc(CN2CCOCC2)cc1)c1cc(Cl)ccc1Cl`, the figure is -13.5%.

On to `COc1ccc(NC(=O)c2ccc3oc(=O)c(S(=O)(=O)c4ccc(F)cc4)cc3c2)c(OC)c1`, for which the activity change, negative = inhibition was 10.2%.

Consider `CC(Oc1ccc(Br)cc1)C(=O)NC1CCCCCC1` (stereo not given), for which the activity change, negative = inhibition was 25.7%.

Turning to `CC1CCCCC1NC(=O)/C(C#N)=C/C=C/c1ccccc1[N+](=O)[O-]` (stereo not given), the activity change, negative = inhibition was -109% (active). As for `COC(=O)c1cnn(-c2ccc(C(=O)Nc3ccc(OC(F)(F)F)cc3)cc2)c1N`, the figure is -14.8%.
